The source of these data is PubChem BioAssay (Tox21).

Test [1] in a line: Nuclear factor erythroid 2-related factor 2/antioxidant responsive element (Nrf2/ARE) small molecule agonists: luciferase reporter gene qHTS assay in human keratinocytes (AID 1919969; further: nearly all actives have a fitted effect of over 35% in size; further: potency means the concentration at half of the fitted maximal effect). (In general: Reporter assays use an easily measured gene product as a stand-in for the process of interest.)
The target in test [2] is Gonadotropin-releasing hormone receptor (Homo sapiens) (UniProt P30968). In words: Human gonadotropin-releasing hormone receptor (GnRHR) small molecule agonists, calcium flux assay in GnRHR-HEK293 cells (AID 1920063). Further: nearly all actives have a fitted effect of over 35% in size. The essentials: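 Fluorescence kinetics (480 nm excitation, 540 nm emission; 3 min, 1 s steps) report calcium mobilisation in human GnRHR-HEK293 cells in agonist mode. Dye incubation: 1 h, 37 C.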
Gonadotropin-releasing hormone receptor (Homo sapiens), sequence (P30968 whole entry, looked up): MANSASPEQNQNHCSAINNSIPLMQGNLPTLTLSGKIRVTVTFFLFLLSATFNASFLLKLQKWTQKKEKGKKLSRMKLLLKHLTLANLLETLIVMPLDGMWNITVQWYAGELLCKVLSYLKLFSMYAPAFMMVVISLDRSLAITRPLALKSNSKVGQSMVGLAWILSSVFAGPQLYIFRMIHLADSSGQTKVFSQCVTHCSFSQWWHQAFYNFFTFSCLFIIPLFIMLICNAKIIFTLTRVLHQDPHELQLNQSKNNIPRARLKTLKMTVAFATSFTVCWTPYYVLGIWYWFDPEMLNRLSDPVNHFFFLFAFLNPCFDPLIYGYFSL
Background: Calcium assays in cells follow changes in intracellular calcium, usually with a dye or a luminescent sensor.

In test [3] the target is KiSS-1 receptor (Homo sapiens) (UniProt Q969F8). Nature of the test: Human kisspeptin (KISS1R) small molecule agonists, calcium flux assay in KISS1R-HEK293 cells (AID 1920064; active means well fitted activation curve with a large enough effect in the repeat runs). The procedure, abridged: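 Measures KISS1R agonism through calcium-sensitive dye fluorescence in stably transfected HEK293 cells, read for 3 min after pin-tool compound delivery; 15-point titrations in triplicate.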
KiSS-1 receptor (Homo sapiens), sequence (Q969F8 whole entry, looked up): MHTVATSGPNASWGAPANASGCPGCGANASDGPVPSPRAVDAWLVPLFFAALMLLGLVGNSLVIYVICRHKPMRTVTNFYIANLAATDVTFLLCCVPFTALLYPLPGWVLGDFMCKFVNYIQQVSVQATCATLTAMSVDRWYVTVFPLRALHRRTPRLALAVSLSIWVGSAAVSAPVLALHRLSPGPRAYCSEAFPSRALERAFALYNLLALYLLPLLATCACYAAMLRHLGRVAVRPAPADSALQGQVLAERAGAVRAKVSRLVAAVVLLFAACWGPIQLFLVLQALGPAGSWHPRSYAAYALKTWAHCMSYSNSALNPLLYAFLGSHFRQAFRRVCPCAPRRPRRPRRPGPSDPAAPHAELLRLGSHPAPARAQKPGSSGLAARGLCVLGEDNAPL

A short description of test [4]: G protein-coupled receptor (GPCR) small molecule agonists, calcium flux assay: HEK293 wild type cell line counter screen (AID 1920065). The procedure, abridged: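 Readout: fluorescence at 480 nm excitation/540 nm emission, sampled at 1 s intervals for 3 min. Cells had been cultured 18 h, then dye-loaded 1 h at 37 C before compound or ATP addition.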
Test [5] is described as follows: p53 small molecule agonists, cell-based qHTS assay with rat liver microsomes (AID 1963578). The procedure, abridged:
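Each plate received p53RE-bla cells, then compound, then rat liver microsomes and NADPH (both 0.5 mg/mL final). Plates were held 16 h at 37 C, and beta-lactamase activity was detected with LiveBLAzer over 2 h.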
In general terms: Quantitative high-throughput screening tests each substance at several concentrations.

Test [6] in a line: p53 small molecule agonists, cell-based qHTS assay with human liver microsomes: qHTS cell viability counter screen (AID 1963579). Further: nearly all actives have a fitted effect of over 45% in size. The procedure, abridged: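 Tox21 library compounds, delivered from DMSO stocks, were tested on p53RE-bla cells together with 0.5 mg/mL human liver microsomes and 0.5 mg/mL NADPH (final) over 16 h at 37 C; CellTiter-Glo luminescence served as the cytotoxicity measure.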

Test [7] is described as follows: p53 small molecule agonists, cell-based qHTS assay: qHTS cell viability counter screen (AID 1963581). Further: nearly all actives have a fitted effect of over 45% in size. The essentials:
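In the same plates used for the p53 bla reporter, HCT-116 cells given compounds for 16 h at 37 C received CellTiter-Glo; luminescence was recorded 30 min later at room temperature.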

Test [8] in a line: p53 small molecule agonists, cell-based qHTS assay (AID 1963582; active means well fitted activation curve with a large enough effect in the signal ratio in the repeat runs, not every such curve was filed as active; the % refers to the signal ratio). The procedure, abridged: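 Compounds are pin-transferred in DMSO onto p53RE-bla cells and incubated 16 h at 37 C. The B/G FRET beta-lactamase substrate is then applied for 2 h at RT and fluorescence recorded.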
The target of test [9] is 5-hydroxytryptamine receptor 2A (Homo sapiens) (UniProt P28223). Nature of the test: 5-hydroxytryptamine receptor 2A (HTR2A) small molecule antagonists, cell-based qHTS assay (AID 1963586). Further: nearly all actives have a fitted effect of over 45% in size. The essentials: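 Antagonist-mode intracellular calcium assay: DOI (4 nM) added after 5 min compound pre-incubation at room temperature to dye-loaded HTR2A-CHO cells. Fluorescence followed for 3 min, sampled every second.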
5-hydroxytryptamine receptor 2A (Homo sapiens), sequence (P28223 whole entry, looked up): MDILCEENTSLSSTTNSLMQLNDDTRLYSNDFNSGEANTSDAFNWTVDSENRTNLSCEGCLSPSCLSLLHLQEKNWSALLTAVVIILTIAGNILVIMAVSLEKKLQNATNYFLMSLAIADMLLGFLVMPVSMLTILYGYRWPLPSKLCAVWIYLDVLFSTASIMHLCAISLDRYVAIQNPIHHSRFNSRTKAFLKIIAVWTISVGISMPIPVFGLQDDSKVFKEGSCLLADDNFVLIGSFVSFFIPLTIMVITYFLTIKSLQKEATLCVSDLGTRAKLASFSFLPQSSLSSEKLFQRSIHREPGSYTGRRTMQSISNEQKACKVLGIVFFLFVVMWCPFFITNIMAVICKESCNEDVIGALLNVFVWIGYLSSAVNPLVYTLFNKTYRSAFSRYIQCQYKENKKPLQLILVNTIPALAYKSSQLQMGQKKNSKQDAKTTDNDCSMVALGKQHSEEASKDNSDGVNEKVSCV

The target is the same in test [10]. Nature of the test: 5-hydroxytryptamine receptor 2A (HTR2A) small molecule agonists, cell-based qHTS assay (AID 1963587). Further: nearly all actives have a fitted effect of over 30% in size. The essentials:
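CHO cells stably expressing human HTR2A, plated 18 h, loaded with calcium dye 1 h at 37 C. Agonist mode: compounds added and intracellular calcium fluorescence recorded kinetically for 2 min at 1 sec intervals.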

Test [11] addresses Muscarinic acetylcholine receptor M1 (Homo sapiens) (UniProt P11229). Nature of the test: Cholinergic receptor muscarinic 1 (CHRM1) small molecule antagonists, cell-based qHTS assay (AID 1963588). Further: nearly all actives have a fitted effect of over 40% in size. The essentials:
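CHRM1-CHO calcium-flux assay, antagonist mode. Cells were seeded 18 h, dye-loaded 1 h at 37 C and given compound for 5 min at RT, then acetylcholine was added at 50nM. FDSS fluorescence was read 3 min; 15 concentrations, three runs.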

For test [12] the target is unchanged. Nature of the test: Cholinergic receptor muscarinic 1 (CHRM1) small molecule agonists, cell-based qHTS assay (AID 1963589). Further: nearly all actives have a fitted effect of over 35% in size. The procedure, abridged: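 Each compound was tested at 15 concentrations across three independent runs on dye-loaded CHO cells stably expressing human CHRM1, reading intracellular calcium fluorescence kinetically at 1 sec intervals.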

The nature of test [13]: cAMP Responsive Elements (CRE) small molecule agonists, cell-based qHTS assay (AID 1963590). The essentials: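 Cell line: CRE-bla HEK 293T; medium DMEM/10% dialyzed FBS/0.1 mM NEAA/1 mM pyruvate/25 mM HEPES; 3 h compound exposure; beta-lactamase FRET readout after 2 h substrate loading at RT.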
Test [14] concerns the target Beta-2 adrenergic receptor (Homo sapiens) (UniProt P07550). In words: Adrenergic beta2 receptor (ADRB2) small molecule antagonists, cell-based qHTS assay (AID 1963592). Further: series mostly up to about 92 µM; nearly all actives have a fitted effect of over 50% in size. The essentials: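 Cells (CHO, stable ADRB2 overexpression) incubated 18-20hr at 37C; compounds added from DMSO; agonist mix (1nM isoproterenol, 100uM IBMX, 25uM Ro-20-1724) added; 0.5hr RT; d2-cAMP and anti-cAMP-cryptate added; 1hr RT; 665/615 nm read.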

For test [15] the target is unchanged. Nature of the test: Adrenergic beta2 receptor (ADRB2) small molecule agonists, cell-based qHTS assay (AID 1963593).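 Further: CHO cells stably overexpressing human ADRB2.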 The essentials:
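CHO cells stably over-expressing ADRB2 were plated overnight at 37C, then dosed with compounds plus a stimulation mix containing 100uM IBMX and 25uM Ro-20-1724 for 0.5hr at room temperature. cAMP was measured by HTRF competition, 1hr.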

The target of test [16] is D(2) dopamine receptor (Homo sapiens) (UniProt P14416). Nature of the test: Dopamine D2 receptor (DRD2) small molecule antagonists, cell-based qHTS assay (AID 1963595; active means well fitted inhibition curve with a large enough effect in the signal ratio in the repeat runs, with a control signal flat; the % refers to the signal ratio; further: potency means the concentration at half of the fitted maximal effect). The procedure, abridged:
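DRD2-HEK293; 0.1 mM Ro20-1724; cpd 10 min RT; NKH477 200 nM + quinpirole 12 nM, 30 min RT; HTRF cAMP (cAMP-d2/anti-cAMP cryptate), 665/620 nm ratio after 1 h.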

A short description of test [17]: p53 small molecule agonists, cell-based qHTS assay with rat liver microsomes: qHTS cell viability counter screen (AID 1963580). Further: nearly all actives have a fitted effect of over 45% in size. The procedure, abridged:
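Viability is assessed in parallel with the p53 reporter read: HCT-116 p53RE-bla cells receive compounds plus rat microsomes and NADPH (0.5 mg/mL final apiece), incubate 16 h at 37 C, and then CellTiter-Glo luminescence is recorded.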

Test [18] in a line: cAMP Responsive Elements (CRE) small molecule antagonists, cell-based qHTS assay (AID 1963591; active means well fitted inhibition curve with a large enough effect in the signal ratio in the repeat runs, not every such curve was filed as active; the % refers to the signal ratio). The procedure, abridged: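 Inhibition of NKH477-driven (0.25 uM final) CRE-beta-lactamase signal in HEK293T cells, 3 h compound exposure at 37 °C, detected by FRET substrate fluorescence.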
Test [19] has as its target D(2) dopamine receptor (Homo sapiens) (UniProt P14416). Nature of the test: Dopamine D2 receptor (DRD2) small molecule agonists, cell-based qHTS assay (AID 1963594). Further: nearly all actives have a fitted effect of over 35% in size. The essentials:
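HEK293 cells stably expressing human DRD2, pre-treated with PDE inhibitor Ro20-1724 (0.1 mM final) and compound 10 min at room temperature, then stimulated with NKH477 (200nM […]) for 30 min. cAMP read by HTRF (665/620 nm).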

The nature of test [20]: p53 small molecule agonists, cell-based qHTS assay with human liver microsomes (AID 1963577).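 Further: p53 response element beta-lactamase reporter cells with liver microsomes plus NADPH.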 The essentials:
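Metabolically competent format: test substances, human liver microsomes and NADPH (both 0.5 mg/mL final) incubated with p53RE-bla cells 16 h at 37 C. Beta-lactamase reporter signal then quantified by fluorescence.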

SMILES strings stand for the structures. Values without a mark were called inactive. Results filed as inconclusive are left out. Active and inactive are the calls of the source. Unless noted, the call rests on the fitted dose curve.

Beta-2 adrenergic receptor (Homo sapiens), sequence (P07550 whole entry, looked up): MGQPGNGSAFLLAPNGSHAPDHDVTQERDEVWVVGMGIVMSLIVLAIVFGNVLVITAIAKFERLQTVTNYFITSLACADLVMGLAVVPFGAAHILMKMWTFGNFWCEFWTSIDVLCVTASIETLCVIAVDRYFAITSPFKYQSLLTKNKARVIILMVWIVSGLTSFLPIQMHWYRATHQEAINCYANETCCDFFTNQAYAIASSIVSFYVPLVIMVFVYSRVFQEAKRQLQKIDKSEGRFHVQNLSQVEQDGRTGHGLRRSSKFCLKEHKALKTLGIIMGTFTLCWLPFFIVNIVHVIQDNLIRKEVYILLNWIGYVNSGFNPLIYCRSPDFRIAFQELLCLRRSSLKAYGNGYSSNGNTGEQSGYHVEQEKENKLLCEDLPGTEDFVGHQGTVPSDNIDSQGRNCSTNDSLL
Muscarinic acetylcholine receptor M1 (Homo sapiens), sequence (P11229 whole entry, looked up): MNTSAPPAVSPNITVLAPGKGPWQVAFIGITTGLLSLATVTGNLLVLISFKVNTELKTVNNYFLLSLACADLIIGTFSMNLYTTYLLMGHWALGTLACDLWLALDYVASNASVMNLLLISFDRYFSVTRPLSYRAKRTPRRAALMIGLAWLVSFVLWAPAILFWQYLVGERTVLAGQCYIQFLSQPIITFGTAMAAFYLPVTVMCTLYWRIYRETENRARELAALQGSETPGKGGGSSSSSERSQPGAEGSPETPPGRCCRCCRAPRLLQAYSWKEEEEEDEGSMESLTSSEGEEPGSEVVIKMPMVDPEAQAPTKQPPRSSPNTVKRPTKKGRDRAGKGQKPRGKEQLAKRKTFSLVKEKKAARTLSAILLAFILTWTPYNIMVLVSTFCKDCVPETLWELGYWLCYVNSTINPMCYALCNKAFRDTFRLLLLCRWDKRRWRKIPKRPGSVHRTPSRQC
D(2) dopamine receptor (Homo sapiens), sequence (P14416 whole entry, looked up): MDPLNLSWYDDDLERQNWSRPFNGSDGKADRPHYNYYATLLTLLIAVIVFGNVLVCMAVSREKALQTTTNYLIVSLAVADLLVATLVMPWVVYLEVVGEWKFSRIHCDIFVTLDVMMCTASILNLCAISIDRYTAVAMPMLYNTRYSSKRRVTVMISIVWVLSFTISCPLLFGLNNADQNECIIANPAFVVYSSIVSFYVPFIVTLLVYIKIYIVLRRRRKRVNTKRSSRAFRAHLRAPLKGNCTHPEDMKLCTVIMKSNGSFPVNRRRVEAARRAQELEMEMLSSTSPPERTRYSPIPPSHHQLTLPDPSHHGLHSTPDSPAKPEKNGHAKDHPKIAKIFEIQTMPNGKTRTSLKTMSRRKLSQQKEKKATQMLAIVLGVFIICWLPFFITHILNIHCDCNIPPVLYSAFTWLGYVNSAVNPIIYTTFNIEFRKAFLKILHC

On to `CCc1ncc(C)[nH]1`, for which the Potency result in test [1], in [2], in [3], in test [4], in [5] and in [6] was “inactive” each time. Moreover, the Potency entry in [7], in test [8], in test [9], in test [10], in test [11] and in test [12] was “inactive” in each case. Also, the Potency entry in [13], in test [14], in test [15] and in [16] was “inactive” each time.

With `CN(C)CCCN1c2ccccc2Sc2ccc(C(F)(F)F)cc21`, the Potency entry in [1], in [2], in [3], in test [4], in test [5] and in [6] was “inactive” throughout. Further, the Potency result in [17], in [7], in test [11], in [12], in [18] and in test [14] was “inactive” throughout. Further, the Potency entry in test [19] was “inactive”. Besides, the Potency in test [16] was 0.0596 µM (active).

Take `O=[N+]([O-])c1ccc(O/N=C/c2cc(Br)c(O)c(Br)c2)c([N+](=O)[O-])c1`: the Potency in [1] is 60.8 µM (active). Further, the Potency entry in test [2], in [3], in [4], in test [5], in test [6] and in test [9] was “inactive” in each case. Also, the Potency result in [10], in test [12], in [14], in test [19] and in test [16] was “inactive” in each case.

For the molecule `CCn1nc(C)c2c1C(=O)NCC(c1ccc(O)cc1)=N2`, the Potency result in [1], in test [2], in [3], in [4], in test [5] and in test [6] was “inactive” in each case. Further, the Potency entry in test [17], in test [7], in test [8], in test [9], in [11] and in test [12] was “inactive” throughout. Further, the Potency entry in test [13], in [14], in [15] and in test [19] was “inactive” each time.

`Nc1ccc(N=Nc2ccc(N)cc2)cc1`: the Potency result in test [1], in test [2], in test [3], in test [4], in test [20] and in [17] was “inactive” throughout. Also, the Potency result in test [7], in test [8], in test [9], in test [10], in [11] and in [13] was “inactive” throughout. For the same molecule, the Potency entry in [18], in test [14], in test [19] and in test [16] was “inactive” throughout.

With `CCOc1ccccc1OCC1CNCCO1` (stereo unspecified), the Potency result in test [1], in test [2], in [3], in [4], in test [5] and in test [6] was “inactive” each time. The Potency result in [17], in test [7], in test [8], in [11], in test [12] and in [13] was “inactive” throughout. In addition, the Potency result in test [18] and in test [16] was “inactive” each time.

For `CC1=CC(C)C(C=O)C(C)C1` (stereo unspecified), the Potency result in [1], in test [2], in test [3], in test [4], in test [5] and in test [6] was “inactive” in each case. Besides, the Potency entry in test [17], in [8], in test [9], in test [10], in test [11] and in test [12] was “inactive” each time. For the same molecule, the Potency result in [13], in test [18], in test [19] and in test [16] was “inactive” in each case.

Regarding `Nc1ccc(F)cc1F`, the Potency result in test [1], in test [2], in [3], in test [4], in test [20] and in test [6] was “inactive” each time. For the same molecule, the Potency result in test [7], in [8], in test [9], in [10], in test [11] and in test [12] was “inactive” throughout. The Potency result in test [13], in test [18], in test [14], in test [15] and in test [16] was “inactive” throughout.
